Drawing on PubChem BioAssay, this text covers growth inhibition, inhibition and outcome for 20 compounds.

Unmarked numbers belong to inactive results. For some of these results: Potency and affinity values are given separately. Active and inactive are the calls of the source. Unless noted, no rule for the calls is given here.

The nature of assay [1]: antimalarial activity against Dd2 strain (AID 2302;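 active = growth inhibition above 50% at the single 2 µM test dose, taken to imply half-maximal potency below 2 µM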;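 also: 0% = DMSO untreated growth and 100% = chloroquine plus artemisinin killed control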). The note with it: P. falciparum Dd2 in RBCs, LDH growth readout, 72 h; at 2 µM; active compounds read high.
The nature of assay [2]: human hepatoma cell viability loss – ATP luminescence, cytotoxicity control for P. falciparum antimalarial project, primary screen (AID 2303;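 active = inhibition above 50%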;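 also: 0% = DMSO wells and 100% = digitonin-killed cells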). The note with it: HepG2 viability, 24-48 h, at 10 µM, active compounds read high.
In assay [3] the target is L-lactate dehydrogenase (Plasmodium falciparum (isolate CDC / Honduras)) (UniProt Q27743). Put plainly: PfLDH activity inhibition – cell lysate, 3D7 strain, counter-screen for P. falciparum growth inhibition project (AID 2304).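 Also: 0% = vehicle and 100% = reference inhibitor.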 The note with it: P. falciparum 3D7 crude extract, LDH APAD/NBT absorbance; at 2 µM; active compounds read high. A general note: The purpose of a counterscreen is to sort out artefacts and off-target activity.

Assay [4] in a line: inhibition of 3D7 malaria parasite growth – strain 3D7 (AID 2306).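 Also: 0% = DMSO wells and 100% = chloroquine plus artemisinin control wells.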 Particulars: P. falciparum 3D7 erythrocytic growth, LDH absorbance, 72 h; at 2 µM; active compounds read high.
The target of assay [5] is Calcium-dependent protein kinase 1 (Plasmodium falciparum (isolate 3D7)) (UniProt P62344). Nature of the assay: PfCDPK1 kinase inhibitors, biochemical, TCAMS library (AID 1159585; cut-off not given, nearly all actives have IC50 up to about 0.98 µM;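 also: inhibitors leave more ATP so luminescence rises with inhibition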). Particulars: recombinant PfCDPK1, Kinase-Glo ATP depletion luminescence.
Assay [6] deals with Plasmodium falciparum protein kinase 6 (PK6, PF3D7_1337100) (UniProt Q8IDW1). Nature of the assay: PfPK6 kinase inhibitors, biochemical, TCAMS library (AID 1159586). The note with it: recombinant PfPK6, Kinase-Glo ATP depletion luminescence. (Kinase-Glo reads ATP consumption through a luciferase reaction.)
For assay [7], the target named is Protein kinase 7 (PK7), Plasmodium falciparum 3D7 (PF3D7_0213400) (UniProt Q7YTF7). Put plainly: inhibition of Plasmodium PK7 catalytic activity – biochemical, TCAMS antimalarial set, Kinase-Glo luminescence (AID 1159587). The note with it: recombinant PfPK7, Kinase-Glo ATP depletion luminescence.
Assay [8] deals with Calcium-dependent protein kinase 4 (Plasmodium falciparum (isolate 3D7)) (UniProt Q8IBS5). Put plainly: PfCDPK4 kinase inhibitors, biochemical, TCAMS library (AID 1159588; cut-off not given, nearly all actives have IC50 up to about 0.91 µM). The note with it: recombinant PfCDPK4, Kinase-Glo ATP depletion luminescence.
Chain of Calcium-dependent protein kinase 4 (Plasmodium falciparum (isolate 3D7)) (Q8IBS5 whole entry, looked up): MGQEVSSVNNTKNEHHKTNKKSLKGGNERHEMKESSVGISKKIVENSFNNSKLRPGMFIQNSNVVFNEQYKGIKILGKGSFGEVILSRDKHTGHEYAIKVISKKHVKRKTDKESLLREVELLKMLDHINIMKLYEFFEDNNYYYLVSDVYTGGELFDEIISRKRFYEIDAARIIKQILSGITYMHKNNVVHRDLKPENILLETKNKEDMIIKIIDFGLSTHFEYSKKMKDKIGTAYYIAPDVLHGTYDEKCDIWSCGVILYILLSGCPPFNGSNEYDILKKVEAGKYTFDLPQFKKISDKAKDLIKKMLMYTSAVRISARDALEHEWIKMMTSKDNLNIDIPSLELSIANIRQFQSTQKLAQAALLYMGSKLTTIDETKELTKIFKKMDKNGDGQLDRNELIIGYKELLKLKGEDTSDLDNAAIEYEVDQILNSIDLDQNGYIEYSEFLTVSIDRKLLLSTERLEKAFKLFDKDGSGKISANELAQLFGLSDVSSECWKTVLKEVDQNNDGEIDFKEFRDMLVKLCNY

Chain of Protein kinase 7 (PK7), Plasmodium falciparum 3D7 (PF3D7_0213400) (Q7YTF7 1-343): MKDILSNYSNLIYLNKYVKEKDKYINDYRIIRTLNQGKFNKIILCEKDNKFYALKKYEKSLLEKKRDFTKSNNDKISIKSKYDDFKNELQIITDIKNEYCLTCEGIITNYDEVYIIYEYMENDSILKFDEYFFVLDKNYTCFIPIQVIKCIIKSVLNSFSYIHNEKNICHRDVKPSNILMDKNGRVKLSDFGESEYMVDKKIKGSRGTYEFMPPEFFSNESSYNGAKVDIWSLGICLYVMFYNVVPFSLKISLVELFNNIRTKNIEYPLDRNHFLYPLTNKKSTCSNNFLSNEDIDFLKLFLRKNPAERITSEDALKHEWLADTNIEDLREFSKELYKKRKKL
Chain of Calcium-dependent protein kinase 1 (Plasmodium falciparum (isolate 3D7)) (P62344 whole entry, looked up): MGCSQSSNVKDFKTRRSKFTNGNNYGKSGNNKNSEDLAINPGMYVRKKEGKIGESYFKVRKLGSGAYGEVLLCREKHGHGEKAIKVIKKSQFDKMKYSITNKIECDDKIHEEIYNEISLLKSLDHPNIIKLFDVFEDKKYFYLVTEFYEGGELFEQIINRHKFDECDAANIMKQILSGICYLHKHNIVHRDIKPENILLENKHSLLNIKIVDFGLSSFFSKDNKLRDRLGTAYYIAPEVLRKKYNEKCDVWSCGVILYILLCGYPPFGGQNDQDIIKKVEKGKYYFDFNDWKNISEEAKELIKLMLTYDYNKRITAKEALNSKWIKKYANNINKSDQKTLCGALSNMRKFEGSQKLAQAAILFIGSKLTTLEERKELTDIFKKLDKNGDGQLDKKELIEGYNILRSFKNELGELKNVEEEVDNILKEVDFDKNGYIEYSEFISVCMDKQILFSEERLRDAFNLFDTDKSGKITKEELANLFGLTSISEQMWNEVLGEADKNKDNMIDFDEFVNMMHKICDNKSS
Chain of Plasmodium falciparum protein kinase 6 (PK6, PF3D7_1337100) (Q8IDW1 1-305): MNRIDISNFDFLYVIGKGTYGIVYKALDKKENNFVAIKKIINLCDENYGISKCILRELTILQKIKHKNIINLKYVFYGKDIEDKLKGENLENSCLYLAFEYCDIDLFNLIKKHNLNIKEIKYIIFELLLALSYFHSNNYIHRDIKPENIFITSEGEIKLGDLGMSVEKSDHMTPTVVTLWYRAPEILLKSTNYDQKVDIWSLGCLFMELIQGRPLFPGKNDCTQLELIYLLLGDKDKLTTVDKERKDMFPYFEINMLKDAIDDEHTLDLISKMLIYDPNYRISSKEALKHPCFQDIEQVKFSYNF
Chain of L-lactate dehydrogenase (Plasmodium falciparum (isolate CDC / Honduras)) (Q27743 whole entry, looked up): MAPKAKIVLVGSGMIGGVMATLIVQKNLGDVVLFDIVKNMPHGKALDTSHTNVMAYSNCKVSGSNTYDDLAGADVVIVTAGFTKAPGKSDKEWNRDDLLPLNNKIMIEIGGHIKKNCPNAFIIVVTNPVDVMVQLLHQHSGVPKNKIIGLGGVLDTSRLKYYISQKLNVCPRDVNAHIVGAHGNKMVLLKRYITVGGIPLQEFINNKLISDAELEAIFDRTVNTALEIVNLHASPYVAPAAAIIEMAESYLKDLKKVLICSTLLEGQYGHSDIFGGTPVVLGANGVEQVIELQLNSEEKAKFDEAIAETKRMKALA

On to `CC(C)NCc1ccc(-c2ccc(NC(=O)c3cccc(Cl)c3)cc2)cc1`, for which the results for the growth inhibition in assay [1] and in assay [4] were 14% and 100% (active), respectively. Further, the inhibition in assay [2] was 36%; in assay [3], -2%. Also, the result in assay [5], in assay [6], in assay [7] and in assay [8] was inactive.

As for `Cc1cc(N[C@@H](Cc2ccccc2)C(=O)NCc2cccs2)nc(NCCc2ccc(F)cc2)n1`, the values for the growth inhibition in assay [1] and in assay [4] were 83% (active) and 100% (active), respectively. Moreover, the inhibition in assay [2] and in assay [3] was 3% each time. The outcome in assay [5], in assay [6], in assay [7] and in assay [8] was inactive.

As to `Cc1[nH]cnc1CSCCNC(N)=NCCCCCCCCN=C(N)NCCSCc1nc[nH]c1C`, the growth inhibition in assay [1] was 95% (active); in assay [4] it was 96% (active). Moreover, the inhibition in assay [2] was 24%; in assay [3], -10%. Moreover, the outcome in assay [5], in assay [6], in assay [7] and in assay [8] was inactive.

Consider `O=C([C@H]1C[C@@H]1c1ccccc1)N(Cc1ccc(-c2ccc(CNCCc3ccccc3)cc2)cc1)C1CCNCC1`, for which the growth inhibition was 39% in assay [1] and 96% (active) in assay [4]. The figures for the inhibition in assay [2] and in assay [3] were 36% and -5%, respectively. Besides, the outcome in assay [5], in assay [6], in assay [7] and in assay [8] was inactive.

`CN(C)CCOc1ccc(N2CCN(CCCCNC(=O)c3ccc(/C=C/c4cc(Cl)cc(Cl)c4)cc3)CC2)cc1`: the growth inhibition in assay [1] was 84% (active); in assay [4], 98% (active). The inhibition was 97% (active) in assay [2] and 1% in assay [3]. Also, the outcome in assay [5], in assay [6], in assay [7] and in assay [8] was inactive.

In the case of `O[C@@H](c1cccc(OCc2ccccc2)c1)[C@@H]1CN(CCc2ccccc2)CC[C@@]1(O)c1ccccc1`, the growth inhibition in assay [1] and in assay [4] was 98% (active) throughout. The inhibition was 7% in assay [2] and -4% in assay [3]. Moreover, the result in assay [5], in assay [6], in assay [7] and in assay [8] was inactive.

On to `COc1ccccc1C1CCN(C2CCC(NC(=O)/C=C/c3cc(C(F)(F)F)ccc3F)CC2)CC1` (stereo not given), for which the growth inhibition in assay [1] is 32%; in assay [4], 97% (active). For the same compound, the values for the inhibition in assay [2] and in assay [3] were 39% and -3%, respectively. Further, the outcome in assay [5], in assay [6], in assay [7] and in assay [8] was inactive.

As to `N=C(N)c1ccc(OCc2cccc(COc3ccc(C(=N)N)cc3I)c2)c(I)c1`, the growth inhibition in assay [1] was 100% (active); in assay [4] it was 102% (active). Moreover, the inhibition is 7% in assay [2] and 2% in assay [3]. The outcome in assay [5], in assay [6], in assay [7] and in assay [8] was inactive.

Take `O=C(N[C@H]1CCN(Cc2ccc(OCCN3CCCC3)c(Cl)c2)C1)c1ccc(Cl)c(Cl)c1`: the growth inhibition was 46% in assay [1] and 101% (active) in assay [4]. For the same compound, the results for the inhibition in assay [2] and in assay [3] were 68% (active) and -1%, respectively. In addition, the result in assay [5], in assay [6], in assay [7] and in assay [8] was inactive.

For the compound `COc1ccc(-c2ccc(NC(=O)c3cccc(C#N)c3)cc2)cc1CN(C)C`, the growth inhibition in assay [1] is 10%; in assay [4], 103% (active). Besides, the figures for the inhibition in assay [2] and in assay [3] were 11% and 0%, respectively. Further, the result in assay [5], in assay [6], in assay [7] and in assay [8] was inactive.

With `CCCCOc1cc2[nH]cc(C(=O)OCC)c(=O)c2cc1OCCCC`, the values for the growth inhibition in assay [1] and in assay [4] were 96% (active) and 97% (active), respectively. Besides, the results for the inhibition in assay [2] and in assay [3] were -9% and -2%, respectively. Moreover, the result in assay [5], in assay [6], in assay [7] and in assay [8] was inactive.

On to `CC(C(=O)Nc1ccc(Br)cc1Br)N1CCN(C(=O)c2ccco2)CC1` (stereo not given), for which the growth inhibition in assay [1] was 84% (active); in assay [4], 91% (active). In addition, the inhibition was 3% in assay [2] and -3% in assay [3]. Also, the outcome in assay [5], in assay [6], in assay [7] and in assay [8] was inactive.

As to `CC1CCCN(C(=O)c2cc(-c3ccccn3)nc3c(Cl)cccc23)C1` (stereo not given), the figures for the growth inhibition in assay [1] and in assay [4] were 9% and 86% (active), respectively. Also, the results for the inhibition in assay [2] and in assay [3] were 2% and -5%, respectively. The outcome in assay [5], in assay [6], in assay [7] and in assay [8] was inactive.

`N#Cc1ccc(C(=O)Nc2ccc(Cl)c(N3CCN(CCc4ccccc4)CC3)c2)cc1`: the growth inhibition in assay [1] is 35%; in assay [4], 90% (active). Further, the inhibition in assay [2] and in assay [3] was 5% throughout. The result in assay [5], in assay [6], in assay [7] and in assay [8] was inactive.

In the case of `Cc1c(C(=O)Nc2cc(Sc3ccc(F)cc3)cc([N+](=O)[O-])c2)sc2ncn(Cc3ccccc3F)c(=O)c12`, the growth inhibition in assay [1] was 45%; in assay [4], 98% (active). Moreover, the inhibition was 2% in assay [2] and 5% in assay [3]. In addition, the result in assay [5], in assay [6], in assay [7] and in assay [8] was inactive.

`O=C(NCCCN1CCC(N2CCCCC2)CC1)c1ccc(N2CCOc3ccccc32)s1`: the growth inhibition in assay [1] was 12%; in assay [4], 101% (active). For the same compound, the inhibition in assay [2] is 37%; in assay [3], 4%. For the same compound, the result in assay [5], in assay [6], in assay [7] and in assay [8] was inactive.

`COc1cc2nc(-c3ccc(Br)cc3)cc(N)c2cc1OC`: the values for the growth inhibition in assay [1] and in assay [4] were 69% (active) and 98% (active), respectively. Further, the results for the inhibition in assay [2] and in assay [3] were 90% (active) and -3%, respectively. For the same compound, the outcome in assay [5], in assay [6], in assay [7] and in assay [8] was inactive.

For `Cc1nc(N)nc(N)c1CCCOc1ccccc1Cl`, the growth inhibition was 5% in assay [1] and 98% (active) in assay [4]. Besides, the values for the inhibition in assay [2] and in assay [3] were 40% and -1%, respectively. For the same compound, the result in assay [5], in assay [6], in assay [7] and in assay [8] was inactive.

In the case of `CC(C)Nc1ccc(Nc2ccnc3cc4ccccc4cc23)cc1`, the growth inhibition in assay [1] was 81% (active); in assay [4] it was 100% (active). Moreover, the inhibition in assay [2] is 37%; in assay [3], -3%. In addition, the result in assay [5], in assay [6], in assay [7] and in assay [8] was inactive.

Consider `O=C(NCc1cccc(Br)c1)c1ccc(CNC2CCN(Cc3ccccc3)CC2)cc1`, for which the growth inhibition was 49% in assay [1] and 100% (active) in assay [4]. In addition, the inhibition in assay [2] was 3%; in assay [3] it was 4%. For the same compound, the result in assay [5], in assay [6], in assay [7] and in assay [8] was inactive.

In general, inhibition refers to the drop in the measured response relative to a control, in per cent.
